The record followed here is PubChem BioAssay AID485344 (National Center for Advancing Translational Sciences (NCATS), 2010).

Out of some 340,000 compounds screened, about 6,900 (2%) were called active. Only a selection was taken, and actives are over-represented in it overall. Values without a mark were called inactive. Rule as the data show it: active = inhibition above about 30%; inactive = below that, where a call was filed.

Sequence of D(2) dopamine receptor (Homo sapiens) (P14416 whole entry, looked up): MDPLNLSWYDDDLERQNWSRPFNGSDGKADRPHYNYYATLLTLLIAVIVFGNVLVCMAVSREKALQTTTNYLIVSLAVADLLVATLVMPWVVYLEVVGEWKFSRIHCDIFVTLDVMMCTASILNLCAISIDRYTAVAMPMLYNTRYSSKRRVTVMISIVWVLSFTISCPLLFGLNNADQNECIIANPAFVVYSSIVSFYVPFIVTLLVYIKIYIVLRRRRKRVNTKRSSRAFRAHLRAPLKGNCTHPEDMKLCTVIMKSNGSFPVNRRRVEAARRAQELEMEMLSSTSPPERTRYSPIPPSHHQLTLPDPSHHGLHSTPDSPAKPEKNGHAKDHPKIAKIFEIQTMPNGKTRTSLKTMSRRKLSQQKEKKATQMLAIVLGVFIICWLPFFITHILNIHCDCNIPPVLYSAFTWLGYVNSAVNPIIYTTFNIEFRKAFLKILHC

The assay has as its target D(2) dopamine receptor (Homo sapiens) (UniProt P14416). The assay is described as follows: HTS Assay for Allosteric Antagonists of the Human D2 Dopamine Receptor: Primary Screen for Antagonists. Also: 0% is about no effect. The settings on record: HEK293 TREx D2 cells, calcium flux, dopamine EC80; at 10 µM; stronger effect = higher value. The method, boiled down: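 Measurement of antagonist activity uses fluorescent calcium dye in inducible HEK293 T-REx D2 cells: 10 s baseline, compound addition with 180 s read, EC80 dopamine addition with a further 180 s read.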
On to `Cc1nn(-c2ccccc2)c(Cl)c1C(=O)Nc1ccccc1`, for which the inhibition was -28.3%.
Take `COc1ccccc1C(=O)Nc1ccc(C)c(S(=O)(=O)N2CCCCC2)c1`: the inhibition was 9.57%.
Consider `O=C(CSc1nnc(COc2ccc(Cl)cc2)n1Cc1ccco1)N1CCNC1=O`, for which the inhibition is 0.458%.
Turning to `Cc1ccc(N(C(=O)CC2NC(=O)NC2=O)C2(C(=O)NC3CCCC3)CCCCC2)cc1` (stereo unspecified), the inhibition was -9.9%.
The result for `COc1cccc(C(=O)NCCS(=O)(=O)NCC2CCCO2)c1` (stereo unspecified) reads 8.23%.
The result for `O=C(NNC(=S)NC1CCCCC1)c1ccccc1Cl` reads -5.96%; that for `Cc1ccc(S(=O)(=O)N(CC(O)CN2CCCCC2)c2cccc([N+](=O)[O-])c2)cc1` (stereo unspecified), 35.8% (active); that for `CCN1CCCC1Cn1cnc2c([nH]c3cc(OC)ccc32)c1=O` (stereo unspecified), 24.3%.
Take `Cc1ccc(CSc2ccc(S(=O)(=O)N3CCCCC3)cn2)cc1`: the inhibition was -10.3%.
As for `CC(=O)Nc1ccc(S(=O)(=O)N2CCC(C(=O)N[C@@H](Cc3ccccc3)C(=O)O)CC2)cc1`, the inhibition is -23.4%.
As to `CCN(CC(=O)Nc1ccc(OC)cc1)C(=O)c1ccc(=O)n(Cc2ccccc2)n1`, the inhibition is 7.28%.
`COc1ccc(C(=O)OCC(=O)Nc2cccc(C(C)=O)c2)cc1OC`: the inhibition is 113% (active).
In the case of `Cn1c(C(=O)NCCc2ccsc2)cc2c(=O)n(C)c3ccccc3c21`, the inhibition is -0.277%.
On to `O=c1ccc2c(-c3ccccc3S(=O)(=O)O)c3ccc(O)c(O)c3oc-2c1O`, for which the inhibition was 13.3%.
In the case of `CC(C)n1ncc2c(C(=O)Nc3ccc(CC#N)cc3)cc(C3CC3)nc21`, the inhibition was -20.3%.
For the molecule `CC(C)C[C@H](NC(=O)Nc1cccc(C(F)(F)F)c1)C(=O)O`, the inhibition was 7.87%.
Regarding `CC1CCc2sc(C(=O)NCC(c3ccco3)N3CCCCC3)cc2C1` (stereo unspecified), the inhibition was -22%.
In the case of `Cc1ccc(OCCC(=O)OCC(=O)N2c3ccccc3NC(=O)C2(C)C)cc1`, the inhibition is 21.8%.
Consider `C/C(=N/NC(=O)c1ccc(NC(=O)c2ccc(F)cc2)cc1)c1ccccc1`, for which the inhibition is 14.8%.
As to `CCc1nnc(NC(=O)c2ccc(S(=O)(=O)NC3CCCCC3)cc2)s1`, the inhibition is -18.8%.
On to `CCOc1ccc(S(=O)(=O)N2CCCCC2)cc1NC(=O)CN1CCCC1c1cccs1` (stereo unspecified), for which the inhibition was 19.6%.
As for `CCc1nnc(NC(=O)C2CCN(C(=O)c3ccccc3C)CC2)s1`, the inhibition was 14.3%.
Take `O=C(CN1CCN(C/C=C/c2ccccc2)CC1)Nc1ccc(F)cc1F`: the inhibition is 6.36%.
Then `COc1ccccc1NS(=O)(=O)c1ccc(C)c(C(=O)NCC(c2ccco2)N(C)C)c1` (stereo unspecified), with 7.48%; and `Cn1nc(C(=O)OCC(=O)N(Cc2ccccc2)C(C)(C)C)c2ccccc2c1=O`, with -16.5%; and `COc1ccc(-n2c(SCC(=O)NCc3cccs3)nnc2-c2ccoc2C)cc1`, with 42.5% (active).
Regarding `COc1ccccc1CC(=O)Nc1ccc(S(=O)(=O)N2CCCC2)cc1`, the inhibition is 39.2% (active).
With `CCCCCCn1c(CN2CCCC(C)C2)nc2c1c(=O)n(C)c(=O)n2C` (stereo unspecified), the inhibition is 2.89%.
As for `Nc1nc(SC23CC4CC(CC(C4)C2)C3)ns1`, the inhibition is -8.79%.
As to `O=C(Nc1ccc(-n2cccn2)cc1)C1CCN(Cc2ccsc2)CC1`, the inhibition is 0.479%.
Then `CC(C)C(=O)NCc1cc(-c2ccc(Cl)cc2)no1`, with 41.7% (active).
As for `CC1(C)O[C@@H]2[C@H](O1)[C@@H](CO)O[C@H]2n1c(N2CCCCC2)nc2c(N)ncnc21`, the inhibition was 15.7%.
In the case of `O=C(Cc1cccs1)N(CC1CCCO1)C1(C(=O)NC2CCCCC2)CCCCC1` (stereo unspecified), the inhibition was 34% (active).
The result for `COc1ccc(S(=O)(=O)N2CCOCC2)cc1NC(=O)CSc1cc(C)ccc1C` reads -16%; that for `N#C[C@]1(S(=O)(=O)c2ccccc2)C[C@@H]2ON=C(c3cccc(Br)c3)[C@@H]2C1`, 41.5% (active).
Then `CC(=O)N1c2ccc(S(=O)(=O)NCCC(=O)N(C)C3CCCCC3)cc2CC1C` (stereo unspecified), with -4.33%; and `CN(C)S(=O)(=O)c1cccc(NC(=O)COc2ccc3ccccc3c2)c1`, with 7.96%.
Regarding `O=C(c1ccco1)N1CCN(C(=S)Nc2cc(F)cc(F)c2)CC1`, the inhibition is -1.02%.
With `O=C(NCc1ccccc1CN1CCCC1)c1cccc(S(=O)(=O)Nc2ccc(F)cc2)c1`, the inhibition was 61.7% (active).
In the case of `COc1ccccc1CN1CCN(Cc2cc(OC)c(OC)cc2OC)CC1`, the inhibition is -0.792%.
In the case of `Cc1nnc(SCC(=O)N/N=C/c2cn(-c3ccccc3)nc2-c2ccc(F)cc2)n1-c1ccccc1`, the inhibition was -8.35%.
The result for `COc1ccc(NC(=O)c2sccc2SCC#N)cc1` reads 31.6% (active); that for `CCc1nnc(NC(=O)CSc2nnc(Cc3ccccc3)n2-c2ccc(OC)cc2)s1`, 0.9%.
As for `Cc1cccc(C(=O)NCC(=O)OCC(=O)N(C)CC(=O)Nc2ccccc2Cl)c1`, the inhibition was -38.4%.
As to `CCN(C(=O)CSc1nc2ccccc2n1CC)C1CCS(=O)(=O)C1` (stereo unspecified), the inhibition was 8.24%.
Take `COc1cc(OC)c(C(=O)OCC(=O)N2CC(=O)Nc3ccccc32)cc1OC`: the inhibition was -2.09%.
As to `CC(=O)NC12CC3CC(C1)CC(C(=O)N1CCN(C(=O)c4ccco4)CC1)(C3)C2`, the inhibition was -36.2%.
With `COc1ccc([C@@H]2[C@@H]3C(=O)N(C(C)(C)C)C(=O)[C@@H]3[C@]3(Cc4ccccc4)C(=O)N(c4cccc(Br)c4)C(=O)N23)cc1`, the inhibition is -3.44%.
Regarding `CC(=C1C(=O)c2ccccc2C1=O)N1CCN(c2ccccn2)CC1`, the inhibition is 56.1% (active).
In the case of `CCOc1ccc(CCNC(=O)COC(=O)CCS(=O)(=O)c2ccc(C)cc2)cc1OCC`, the inhibition was -15.8%.
Then `CCCn1nc(C(=O)OCc2nc(N)nc(Nc3ccccc3C)n2)c2ccccc2c1=O`, with 6.08%; and `C/C(=N\N(C)C)c1ccc(OCCOc2ccc([N+](=O)[O-])cc2)cc1`, with 33.5% (active).
As for `COc1ccccc1OCC(=O)OCc1cc(-c2ccco2)on1`, the inhibition was 5.46%.
On to `O=S(=O)(NCCCN1CCOCC1)c1ccc(F)c(Cl)c1`, for which the inhibition was 26.5%.
Turning to `Cc1ccc(NC(=O)Nc2cc(-c3ccccc3)nn2C)cc1Cl`, the inhibition is -13.2%.
Then `COC(=O)[C@]1(C)CCC[C@@]2(C)C3CC[C@]4(OC(C)=O)C[C@@]3(CCC21)CC4=NO` (stereo partly specified), with 2.69%.

One may read the inhibition as the change of the read-out against control, counted positive when it falls.
